Reference: the supplement of paper PMC10849652
Targets with a hit are over-represented here; the source holds about 7,900 in all. About 0.6% of all pairs of compound and target were hits.

Experiments:
Test in all cases: log2 fold change, soluble protein after heating vs DMSO (PISA); higher = thermal stabilisation; K562 cells, 10 uM, 30 min; active = over 0.2 and 3.5 SD of the protein, either way, in both replicates (recomputed)
[1] = compound: C1=CC=C(C=C1)[C@H](COC2=CC3=C(C=C2)NC(=O)N3)NC(=O)C4=CC=CN(C4=O)CC5=CC(=C(C=C5)F)F
In short: (§1)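 Soluble protein was defined as the supernatant after 21,000xg for 90 min. It came from K562 cells at 2×10^6 cells/mL given 10 μM compound for 30 min, heated in aliquots for 3 min across 48°C-58°C, pooled, and extracted in PBS with 0.5% NP-40 at 4°C, and was quantified by TMTpro 16plex LC-MS/MS with equalised channel sums. Thermal stability against control samples, from duplicates, is reported as log2 fold change.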

[2] = compound: CC1=C(SC2=C1C(=N[C@H](C3=NN=C(N32)C)CC(=O)N)C4=CC=C(C=C4)Cl)C
In short: as §1

[3] = compound: CC1=C2C(=CC=C1)N=C(N(C2=O)C3=CC=CC=C3C)CN4C=NC5=C(N=CN=C54)N
In short: as §1

[4] = compound: Cc1sc2c(c1C)C(c1ccc(Cl)cc1)=N[C@@H](CC(=O)OC(C)(C)C)c1nnc(C)n1-2
In short: as §1

[5] = compound: c1ccc([C@@H]2C[C@H]2NC2CCNCC2)cc1
In short: as §1

Measured: log2 fold change

CPSF7 isoform 3 (UniProt Q8N684)
UniProt Q8N684, sequence (Q8N684 whole entry, looked up): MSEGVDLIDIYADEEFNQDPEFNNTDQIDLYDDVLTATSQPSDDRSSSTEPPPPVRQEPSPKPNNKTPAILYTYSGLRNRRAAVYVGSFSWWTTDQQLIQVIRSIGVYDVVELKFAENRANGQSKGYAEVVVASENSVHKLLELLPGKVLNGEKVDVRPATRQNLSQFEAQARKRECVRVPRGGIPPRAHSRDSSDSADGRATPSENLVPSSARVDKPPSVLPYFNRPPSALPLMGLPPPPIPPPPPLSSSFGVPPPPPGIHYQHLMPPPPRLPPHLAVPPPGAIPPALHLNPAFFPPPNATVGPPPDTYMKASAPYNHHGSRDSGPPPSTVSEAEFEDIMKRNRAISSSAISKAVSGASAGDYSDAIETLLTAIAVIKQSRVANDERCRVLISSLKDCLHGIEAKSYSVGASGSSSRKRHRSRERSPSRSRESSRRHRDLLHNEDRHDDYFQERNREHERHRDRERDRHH
inactive: [1] 0.007 | [2] 0.013 | [3] -0.012 | [4] 0.017 | [5] -0.013

CLINT1 isoform 3 (UniProt Q14677)
UniProt Q14677, sequence (Q14677 whole entry, looked up): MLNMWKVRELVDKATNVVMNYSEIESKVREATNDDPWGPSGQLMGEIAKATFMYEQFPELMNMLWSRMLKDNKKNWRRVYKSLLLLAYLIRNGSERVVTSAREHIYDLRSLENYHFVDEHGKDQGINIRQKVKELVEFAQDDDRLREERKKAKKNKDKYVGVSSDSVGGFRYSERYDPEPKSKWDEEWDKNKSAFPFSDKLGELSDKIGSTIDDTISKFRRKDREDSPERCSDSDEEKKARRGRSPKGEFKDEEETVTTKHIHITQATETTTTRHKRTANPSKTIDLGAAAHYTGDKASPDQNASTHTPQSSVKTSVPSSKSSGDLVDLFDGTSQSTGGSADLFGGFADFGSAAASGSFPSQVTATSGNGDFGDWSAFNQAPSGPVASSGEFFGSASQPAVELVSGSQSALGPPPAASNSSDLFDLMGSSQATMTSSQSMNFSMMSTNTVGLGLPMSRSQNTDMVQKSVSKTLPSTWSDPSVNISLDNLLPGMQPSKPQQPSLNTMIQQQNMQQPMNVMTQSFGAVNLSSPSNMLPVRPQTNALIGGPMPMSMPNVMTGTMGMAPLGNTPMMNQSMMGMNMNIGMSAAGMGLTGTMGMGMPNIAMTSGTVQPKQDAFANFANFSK
inactive: [1] 0.053 | [2] -0.039 | [3] -0.01 | [4] 0.046 | [5] 0.044

CDC42SE1 (UniProt Q9NRR8)
UniProt Q9NRR8, sequence (Q9NRR8 whole entry, looked up): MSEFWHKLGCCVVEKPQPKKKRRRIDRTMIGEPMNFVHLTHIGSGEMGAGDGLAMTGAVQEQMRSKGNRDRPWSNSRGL
inactive: [1] -0.151 | [2] 0.016 | [3] 0.088 | [4] -0.076 | [5] -0.007
